The results in this text go back to PubChem BioAssay AID652071 (NMMLSC, 2013).

Activity calls are given as the source filed them. The rule behind the calls is not given here.

The nature of the experiment: V-ATPase proton transport modulators in yeast, dose response, S. cerevisiae, pHLuorin, powder set 4 (AID 652071). Particulars: S. cerevisiae pHLuorin cytosolic pH fluorescence; series mostly up to 100 µM; response change, sign ambiguous: at the top concentration.
Consider `Cc1ccc(C(=O)Nc2ccccc2N2CCCCC2)o1`, for which the “response change, sign ambiguous” value was -65.7% (inactive).
With `CC(=O)N1CCN(c2ccccc2NC(=O)c2cccc(C#N)c2)CC1`, the “response change, sign ambiguous” value was -35.1% (inactive).
The same measure for `COCc1cccc(C(=O)Nc2ccccc2N2CCN(C(C)=O)CC2)c1`: 14% (inactive); for `CC(=O)N1CCN(c2ccccc2NC(=O)c2cncc(Cl)n2)CC1`: -21.5% (inactive).
The same measure for `CC(=O)N1CCN(c2ccccc2NC(=O)c2cccc(Br)n2)CC1`: 32.9% (inactive).
Next, `CN(C)Cc1ccc(C(=O)Nc2ccccc2N2CCCCC2)o1`: -16.9% (inactive); `CC(=O)N1CCN(c2ccccc2NC(=O)c2cncc(C)n2)CC1`: -20.8% (inactive); `CN1CCN(c2ccccc2NC(=O)c2cccc(C(N)=O)c2)CC1`: -19.6% (inactive).
With `CS(=O)(=O)c1cccc(C(=O)N2CCN(c3nc4ccc(F)cc4s3)CC2)c1`, the “response change, sign ambiguous” value is -19.9% (inactive).
For `COCc1ccc(C(=O)Nc2ccccc2N2CCN(C(C)=O)CC2)o1`, the “response change, sign ambiguous” value was -4.67% (inactive).
The same measure for `O=C(Nc1ccccc1N1CCCCC1)c1ccc(Cl)o1`: -19.9% (inactive).
Next, `CC(C)(C)c1ccc(C(=O)Nc2ccccc2N2CCCCC2)o1`: -24.8% (inactive).
On to `COCc1cccc(C(=O)Nc2ccccc2N2CCCCC2)c1`, for which the “response change, sign ambiguous” value is -22.1% (inactive).
The same measure for `CC(=O)N1CCN(c2ccccc2NC(=O)c2ccc(C(F)(F)F)o2)CC1`: 4.7% (inactive); for `CC(=O)N1CCN(c2ccccc2NC(=O)c2cccc(C(=O)N(C)C)c2)CC1`: 24.7% (inactive); for `N#CCc1cccc(C(=O)N2CCN(c3nc4ccc(F)cc4s3)CC2)c1`: 19.6% (inactive).
